High-throughput results deposited in PubChem BioAssay by The Scripps Research Institute Molecular Screening Center.
M1 ag – human M1 muscarinic receptor agonism; AID 588814; CHO-K1 hM1, Fluo-8 calcium fluorescence, agonist mode; 0% DMSO, 100% acetylcholine EC100; hit rate 0.33% among 360,000; P11229; activation, % at 3 µM;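 active = activation above the run's mean compound activation plus 3 SD, cut at about 16% in these data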;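 note: peak over basal fluorescence ratio within a 140 s kinetic read after compound addition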
Target sequence (P11229 whole entry, looked up): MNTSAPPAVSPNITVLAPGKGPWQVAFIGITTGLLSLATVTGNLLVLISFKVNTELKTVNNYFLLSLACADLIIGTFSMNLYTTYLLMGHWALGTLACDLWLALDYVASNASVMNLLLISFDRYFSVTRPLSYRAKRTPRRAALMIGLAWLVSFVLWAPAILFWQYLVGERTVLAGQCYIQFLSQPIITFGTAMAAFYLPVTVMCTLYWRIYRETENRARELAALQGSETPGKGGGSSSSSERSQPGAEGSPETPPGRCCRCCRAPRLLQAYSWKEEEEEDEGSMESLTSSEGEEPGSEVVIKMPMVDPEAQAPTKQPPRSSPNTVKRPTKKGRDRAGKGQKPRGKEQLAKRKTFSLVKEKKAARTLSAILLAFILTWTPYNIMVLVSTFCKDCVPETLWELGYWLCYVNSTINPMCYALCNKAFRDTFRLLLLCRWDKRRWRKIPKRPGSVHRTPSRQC
CHO-K1 Ca antag – counter-screen for M1 antagonists: effect in parental CHO-K1 cells; ATP-induced calcium, Fluo-8 fluorescence; AID 602250; hit rate 0.6% among 360,000; inhibition, % at 3 µM;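 active = inhibition above a per-plate cutoff, the plate's mean sample inhibition plus 3 SD, cut at about 24% in these data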
CHO-K1 Ca ag – counter-screen for M1 agonists: effect in parental CHO-K1 cells | Fluo-8 calcium fluorescence; scaled to maximal ATP response, vehicle zero | activation, % at 3 µM | hit rate 0.48% among 360,000 | AID 602248; in the data active = activation above about 15%;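 note: untransfected CHO-K1 host cells lacking M1 receptor as counterscreen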
M1 PAM – human CHRM1 positive allosteric modulation; CHO-K1 hM1, Fluo-8 calcium fluorescence, ACh EC20; 0% = ACh EC20, 100% = maximal ACh; P11229; activation, % at 3 µM; hit rate 0.088% among 360,000; in the data active = activation above about 19%, passing the limit was not always enough
CHRM1 antagonist – antagonists of human M1 muscarinic receptor | P11229 | CHO-K1 hM1, Fluo-8 calcium fluorescence, ACh EC80 antagonist | inhibition, % at 3 µM | hit rate 1.3% among 360,000;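 active = percent inhibition above its own plate's cutoff, namely the mean of that plate's compound wells plus 3 SD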;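 note: peak over basal fluorescence ratio during 140 s after agonist addition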
CHO-K1 Ca PAM – M1 PAM counterscreen hit in parental CHO-K1 cells. activation, % at 3 µM. hit rate 0.02% among 360,000. ATP EC20, Fluo-8 calcium fluorescence; 0% at ATP EC20, 100% at ATP max;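 active = activation above the run cutoff, the mean activation of all test compounds plus 3 SD, cut at about 40% in these data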;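 note: peak over basal fluorescence ratio in a 140 s read after ATP addition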
Each line names hits and unclear results; the compound was inactive in the other large screens. Compounds with a hit are over-represented: about 2.4% of the library has one in this group of screens.

COc1cc(C#N)ccc1OCC(=O)Nc1cccc(S(=O)(=O)N(C)c2ccccc2)c1	none
O=C(Cc1ccc(Cl)cc1)Nc1ccccc1Sc1ccccc1	none
Cc1onc(-c2c(Cl)cccc2Cl)c1C(=O)N1CCc2ccccc21	CHRM1 antagonist 68
CC[n+]1oc(-c2ccccc2)cc1C	none
Cc1cc(C)n2nc(S(=O)(=O)N(C)Cc3ccccc3)nc2n1	none
CC(C)NS(=O)(=O)c1ccc(CCC(=O)N2CCCC2)cc1	CHO-K1 Ca antag 24
O=c1c(O)c(-c2cccs2)oc2ccc(Cl)cc12	M1 ag 144, CHO-K1 Ca ag 77, CHRM1 antagonist 62
COC(=O)c1ccc(CNC(=O)C2CCC(=O)N(CCCc3ccccc3)C2)cc1 (configuration not stated)	none
NNC(=O)c1c[nH]c2ccc(OCc3ccccc3)cc12	none
COc1ccccc1C(=O)Nc1ccnn1C1CCN(CCCC2CCCC2)CC1	none
CCOC(=O)C1CCCN(C(=O)c2ccco2)C1 (configuration not stated)	M1 ag 51.8
CCOc1ccccc1NC(=O)CCSc1nc2n[nH]c(C)c2c(=N)n1-c1ccccc1Cl	CHRM1 antagonist 34.0
COc1cccc(NC(=O)Nc2cc(C)ccc2OC)c1	none
Cc1ccc(N(C(=O)c2csnn2)C(C(=O)NC2CCCCC2)c2ccccn2)cc1C (configuration not stated)	none
O=C(Nc1cc(S(=O)(=O)Nc2ccccc2Cl)ccc1O)c1sc2cc(Cl)ccc2c1Cl	none
COc1cc(-c2cc3nc4ccccc4n3c(N)c2C#N)cc(OC)c1OC	CHRM1 antagonist 36.9
CN(C)c1ccc(-c2csc(C(O)c3cccc(Cl)c3)n2)cc1 (configuration not stated)	M1 ag 19, CHRM1 antagonist 42
O=C(NC1CCCc2c1cnn2-c1cc(F)cc(F)c1)c1ccncc1 (configuration not stated)	none
COCc1cc(C)nc(SCC[N+](C)(C)CC(=O)Nc2cccc(C(F)(F)F)c2)c1C#N	CHRM1 antagonist 40
Cc1nc(C(F)(F)F)ccc1C(=O)Nc1ccccc1N1CCOCC1	none
O=C(N/N=C/C=C/c1ccccc1[N+](=O)[O-])c1ccncc1	none
CCOC(=O)c1ccc(Nc2ncnc3nc[nH]c23)cc1	none
Cc1nn(-c2ccccc2)c(C)c1C(=O)OCC(=O)N(C)C1CCS(=O)(=O)C1 (configuration not stated)	none
COc1ccc(N2CCN(CCCn3ccc(NC(=O)OCc4ccccc4)nc3=O)CC2)cc1	none
CC(NC(=O)c1cc(COc2ccc3ncccc3c2)on1)c1ccc(F)cc1 (configuration not stated)	CHRM1 antagonist 34
CS(=O)(=O)N(CC(=O)NCCC1=CCCCC1)C1CCCCC1	none
COc1ccc(C(CC(=O)c2ccc(C)cc2)Nc2ccc([N+](=O)[O-])cc2)cc1 (configuration not stated)	CHO-K1 Ca ag 15
Cc1ccc(C)c(NC(=S)N2C3CCCC2CC(NC(=O)C2CC2)C3)c1 (configuration not stated)	CHRM1 antagonist 38
Cc1ccc(OCCC(=O)OCC(=O)c2c(N)n(CC(C)C)c(=O)n(C)c2=O)cc1	none
CCOc1ccc(CN2CCCC(N3CCN(c4ccc(OC)cc4)CC3)C2)cc1 (configuration not stated)	CHRM1 antagonist 35
Cc1ccc(NC(=O)CNC(=O)c2cccc(C)c2)nc1	M1 ag 21
Cc1ccc2cc(CN(Cc3cccs3)Cc3nnnn3CC3CCCO3)c(=O)[nH]c2c1 (configuration not stated)	none
Cc1cc(C)cc(NC(=O)Nc2ccc(-n3ccc(C(F)(F)F)n3)cc2)c1	none
O=C(NCc1cccs1)c1nc(-c2cccs2)no1	none
COc1ccc2nc(NC(=O)Cn3cnc4ccccc4c3=O)sc2c1	none
Cc1c(N2C(=O)c3ccc4c5c(ccc(c35)C2=O)CC4)c(=O)n(-c2ccccc2)n1C	none
CC1CC(C)CN(CCCCOc2ccc([N+](=O)[O-])cc2)C1 (configuration not stated)	CHRM1 antagonist 24.0
CN(CC(=O)NCc1ccccc1)CC(=O)Nc1ccc(Cl)c(C(F)(F)F)c1	none
CCOc1ccc(NCc2cccn2-c2nnc(N3CCC(C(=O)NCCCN4CC(C)CC(C)C4)CC3)s2)cc1 (configuration not stated)	CHRM1 antagonist 98
COc1ccc(NC(=O)COC(=O)c2c3c(nc4ccccc24)CCCC3)cc1Cl	CHRM1 antagonist 22.4
O=C(C[n+]1ccc(Cc2ccccc2)cc1)Nc1ccc([N+](=O)[O-])cc1Cl	CHRM1 antagonist 86
COc1cc(NC(=S)N2CCN(C(c3ccccc3)c3ccccc3)CC2)cc(OC)c1	CHRM1 antagonist 30
Cc1c(C(=O)N2CCCC2)c(S(=O)(=O)Nc2cccc(Br)c2)c(C)n1C	none
N#C/C(=C\c1cc2c(cc1Br)OCO2)C(=O)NCC1CCCO1 (configuration not stated)	none
c1cc(-c2n[nH]c(-c3ccncc3)n2)ccn1	CHO-K1 Ca ag 20
CCOC(=O)c1c(C)n(C)c2ccc(OC)c(NC(=O)CCN3CCC(Cc4ccccc4)CC3)c12	none
CCN1CCN(c2cc(C)c3cc(NC(=O)Cc4ccc(OC)c(OC)c4)ccc3n2)CC1	CHO-K1 Ca antag 28
COC(=O)c1cc2occc2n1Cc1nc(-c2ccccc2F)oc1C	CHRM1 antagonist 53.2
Cc1ccc(-c2[nH]ncc2/C=N/n2c(COc3ccccc3)nc3ccccc3c2=O)cc1	CHRM1 antagonist 29.4
COc1ccc(/C=C/CN2CCC(Oc3ccc(C(=O)N4CCCCC4)cc3)CC2)cc1	CHRM1 antagonist 43.7
CCOC(=O)c1ccc(NC(=O)CCc2nc(-c3ccccc3)no2)cc1	CHRM1 antagonist 31.1
CCOC(=O)C1CCCN(C(=O)c2ccc(-c3ccc([N+](=O)[O-])cc3)o2)C1 (configuration not stated)	M1 ag 39
CCOC(=O)Cc1cc(=O)[nH]c(/N=C(\N)Nc2ccc(C)c(C)c2)n1	none
CN1CCN(/N=C/c2ccc(OCc3ccccc3)cc2)CC1	CHRM1 antagonist 58
COc1ccccc1C(=O)NC(=O)COC(=O)c1cccc(C)c1O	CHO-K1 Ca ag 15
N#C/C(=C\c1ccccn1)c1nc2ccccc2s1	M1 ag 28, CHO-K1 Ca antag 34, CHO-K1 Ca ag 34
CCOc1ccc(CNC(=S)NCc2ccc(OCC)cc2)cc1	none
CC(C)c1ccc(NC(=O)c2cc(S(=O)(=O)N3CCCC3)c[nH]2)cc1	CHRM1 antagonist 35
C=CCC1c2cccc(C(=O)OC)c2C(=O)N1c1ccccc1 (configuration not stated)	CHO-K1 Ca antag 24
CCC(=O)N(Cc1cc2ccccc2[nH]c1=O)c1ccccc1OC	none
Cc1cc(CCCCCCCCc2cc(C)cc(=O)o2)oc(=O)c1	none
Cc1ccc(NC(=O)CSc2nnc(-c3cccnc3)s2)cc1	none
O=C(c1[nH]c(C(F)(F)F)nc1-c1ccccc1)N1CCN(c2c(Cl)cncc2Cl)CC1	M1 ag 17
COc1ccccc1-c1noc(-c2ccccc2C(=O)Nc2ccccc2)n1	none
